Assay outcomes: PubChem BioAssay, National Center for Advancing Translational Sciences (NCATS)
Only some compounds are listed: those with a hit (about 19% of all), similar ones and a draw of the others.
AMA1-RON2 inh: disrupts binding of P. falciparum AMA1 to RON2; AlphaScreen AMA1-biotinylated RON2 peptide binding; Potency, µM (series often up to 58.2 µM), without a hit: top-dose activity change, negative = inhibition, usual class: inhibitors; 0.2% of 360,000 active;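 further: potency means the concentration at half of the fitted maximal effect; 0% = vehicle wells and -100% = peptide control; nearly all actives have a fitted effect of over 45% in size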
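AMA1 (3D7) with his tag at 25 nM final met compounds first, then biotinylated RON2 peptide at 25 nM; detection used donor plus acceptor beads, 10 µg/mL apiece, read by AlphaScreen after 30 min at room temperature.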
SARS PLpro yeast: inhibitors of SARS-CoV papain-like protease in yeast. Potency, µM (titrated, usually from 32.9 µM), inactives show top-dose activity, positive = growth rescue, actives largely listed as activators. 0.19% of 330,000 active. AID 485353. S. cerevisiae expressing SARS-CoV PLpro, growth rescue; calls by dose curve; further: potency means the concentration at half of the fitted maximal effect; 0% is about no effect; nearly all actives have a fitted effect of over 55% in size
Pf growth 48h: P. falciparum growth inhibition at 48 hours (one generation). P. falciparum luciferase growth in erythrocytes, 48 h. AID 504832. Potency, µM (top dose mostly 28.7 µM), for the others: top-dose activity change, negative = inhibition, hits mostly inhibitors. 5.9% of 310,000 active; further: potency means the concentration at half of the fitted maximal effect; on the % scale 0 is the no-effect control and ±100 the full control effect
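Erythrocytes infected with P. falciparum carrying an integrated firefly luciferase reporter (2% hematocrit, 0.1% parasitemia final) were exposed to compounds in RPMI 1640 with 0.5% Albumax at 37 C, 5% CO2. Growth inhibition was scored as reduced luminescence.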
Cycloheximide cs: affects cycloheximide protein synthesis inhibition readout, counter-screen | AID 2314 | max response, % | 12% of 300,000 active | cell reporter, cycloheximide protein synthesis inhibition counterscreen; in the data active means max response mostly above about 13%, no sharp cut-off; inactive means mostly below about 14%; further: read at 38.3 µM for the half of the compounds with a filed dose; 0% is about no effect
Shiga toxin inh: Shiga toxin inhibition | AID 2315 | inhibition, % at 38.7 µM | Vero cells, Shiga toxin protein synthesis inhibition reporter | 9.2% of 290,000 active; in the data active means inhibition mostly above about 28%, no sharp cut-off; inactive means mostly below about 43%; further: 0% is about no effect
Pf growth 96h: P. falciparum growth inhibition at 96 hour, primary screen for plastid delayed-death inhibitors; P. falciparum luciferase reporter growth, 96 h; Potency, µM (series often up to 28.7 µM), inactives show at the top dose activity change, negative = inhibition, most hits filed as inhibitors; 6.9% of 320,000 active; AID 504834; further: potency means the concentration at half of the fitted maximal effect; on the % scale 0 is the no-effect control and ±100 the full control effect
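96 h incubation, 37 C, 5% CO2, of luciferase-reporter P. falciparum-infected RBCs (2% hematocrit, 0.05% parasitemia final) with test compounds; endpoint luminescence.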
Active calls of the source: *; ? = inconclusive; . = no result given; [ ] = dose if it differs, or a comment. Unless noted, the call rests on the fitted dose curve; in most records, active means well fitted curve in the direction sought with a large enough effect; inconclusive means small, poorly fitted or top-dose-only effect, or another doubt; inactive means no such curve, though single readings can be large; an effect the other way counts as inactive or inconclusive.

SMILES	AMA1-RON2 inh	SARS PLpro yeast	Pf growth 48h	Cycloheximide cs	Shiga toxin inh	Pf growth 96h
Cc1csc(NC(=O)CSc2nncn2C)n1	7%	-12%	23%	-1	1	?
O=c1cc(N2CCCCC2)c(-c2ccccc2)nn1Cc1ccc(Cl)cc1	0%	1%	3%	-2	-23	-7%
Cc1c(Cl)cn2c(=O)cc(CN3CCN(c4ccc(F)cc4)CC3)nc2c1Cl	.	0%	7%	3	11	-8%
Nc1ccc(-c2nc3ccc([N+](=O)[O-])cc3[nH]2)cc1	4%	-26%	177%	63*	52	?
CNC(=O)CS(=O)CC(=O)Nc1cc(OCCOC)c(Cl)cc1Cl (centres undefined)	-8%	2%	-3%	1	-2	26%
O=C1CC(NS(=O)(=O)c2ccc([N+](=O)[O-])cc2)CN1c1cccc(F)c1 (centres undefined)	5%	1%	?	.	.	6%
Cc1nnc(Nc2ccc3c(c2)OCO3)c2ccccc12	-7%	2%	82%	20	114*	?
S=C(NCCCc1ccccc1)NCc1ccccc1	-8%	10%	-24%	26*	25*	-13%
NC1=NC[C@H](Cc2ccc(O)cc2)N1CCc1cccc2ccccc12	-6%	-2%	3.3µM*	-6	-5	1µM*
CCOC(=O)c1ccc(-c2ccc3c(c2)CCC3)nc1C	15%	-1%	-7%[0.00184 µM]	29*	93*	297%
CCOc1cc2[nH]c(=S)n(Cc3ccc(C(=O)NCCN(CC)CC)cc3)c(=O)c2cc1OCC	54%	-3%	2.6µM*	-1	-15	-22%
COc1ccccc1NC(=O)c1ccc(NC(=O)CSc2nc(N)cc(=O)[nH]2)cc1	-3%	-3%	-29%	.	.	-17%
O=C(O)Cn1c(=O)c2c3c(sc2n(Cc2ccccc2)c1=O)CCCC3	-10%	4%	10%[0.00184 µM]	-5	-16	35%
COc1cc(S(=O)(=O)N2CCCCC2)ccc1NC(=O)c1ccccc1Cl	-19%	15%	9.3µM*	-2	9	-4%
CC(CC(=O)Nc1cccc(S(=O)(=O)N2CCCCC2)c1)c1ccccc1 (centres undefined)	-6%	-1%	?	.	.	?
COC(=O)/C=C/c1ccc(OC(=O)c2ccncc2)cc1	13%	13%	10%	5	-16	13µM*
CC1CCCCC1NS(=O)(=O)c1ccc(S(=O)(=O)NCc2ccncc2)cc1 (centres undefined)	-5%	5%	15µM*	6	-6	?
Cc1nc(NC(=O)Nc2ccc(Cl)cc2)sc1C	0%	-1%	71%	27*	41*	?
O=C(COC(=O)c1ccc(S(=O)(=O)NCc2ccco2)cc1)Nc1ncc(Cl)cc1Cl	-10%	5%	3%	-4	8	8%
c1ccc(Cn2c(Sc3nnnn3-c3ccccc3)nnc2-c2ccccc2)cc1	0%	0%	1.9µM*	-1	-14	?
CCc1cccc(CC)c1NC(=S)Nc1ccccc1	11%	0%	?	-1	-20	17%
CC(C)NC(=O)C(=O)NNC(=O)CCc1ccccc1	32%	0%	25%	-5	8	?
CCOCCCNC(=S)NCCc1ccccc1	-9%	8%	36%	43*	108*	?
CCOC(=O)c1[nH]c2ccc(Cl)cc2c1NC(=O)/C=C/c1ccc2c(c1)OCO2	6%	21%	30%	-3	12	9%
O=C(Nc1cc(Cl)ccc1O)c1snnc1-c1ccccc1	-7%	-3%	?	-2	-8	12µM*
CC1CCN(C(=O)C2CCN(C(=O)c3cc4sccc4n3Cc3ccc(F)cc3)CC2)CC1	17%	3%	?	-2	-5	31%
O=C(CSc1nncn1-c1ccccc1)Nc1cc(F)ccc1F	-5%	-4%	44%	-2	-7	0%
Cc1ccc(-c2nnc(SCC(C)C)n2C)cc1	0%	-1%	43%	34*	138*	49%
O=C1CCC(C(=O)N2CCCC2)CN1CCc1cccc(F)c1 (centres undefined)	-4%	5%	1%	14	-8	-23%
Cc1ccc(NC(=O)NCc2nc3ccccc3n2C)cc1	31%	2%	-24%	6	2	11%
